High-throughput results: PubChem BioAssay, National Center for Advancing Translational Sciences (NCATS)
HT1080-NT tox: kills 2HG-producing HT-1080-NT fibrosarcoma cells | Potency, µM (titrated, usually from 46.1 µM), for the others: at the highest dose activity, negative = less viability, usual class: cytotoxic | HT-1080-NT fibrosarcoma viability, CellTiter-Glo ATP luminescence, 48 h | 360,000 tested, 1.6% active;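 also: NT is the 2HG producing partner of a matched IDH1 knockdown line; potency is read from the fitted curve at half-maximal effect; 0% = DMSO-treated cells and -100% = media-only wells without cells; nearly all actives have a fitted effect of over 55% in size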
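Fibrosarcoma NT cells, 750 per well in 5% FBS RPMI, were exposed to compound for 48 hours. Viability: CellTiter-Glo luminescence.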
ELG1 DNA repair: ELG1-dependent DNA repair inhibition; HEK293T ELG1-luciferase reporter, luminescence, 16 h; DNA damage induced by 5-fluorouridine; Potency, µM (doses to about 46.1 µM), for the others: at the top dose activity change, negative = inhibition, hits mostly inhibitors; 330,000 tested, 2.3% active; AID 504467; also: potency is read from the fitted curve at half-maximal effect; nearly all actives have a fitted effect of over 55% in size
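Overnight (16 hr) co-exposure of 2,000 cells/well to 5-fluorouridine and compound at 37 °C preceded detection. Luciferase was quantified via ONE-Glo luminescence; loss of signal denotes inhibition.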
DT40 TDP1 CPT: growth inhibition of DT40 Tdp1-/-;hTDP1 cells with camptothecin (screen for TDP1 inhibitors); chicken DT40 Tdp1-/-;hTDP1 cells + 20 nM CPT, ATP luminescence, 48 h; Potency, µM (doses to about 46.2 µM), inactives show at the top dose activity change, negative = growth inhibition, usual class: inhibitors; 420,000 tested, 12% active; AID 686979; also: potency is read from the fitted curve at half-maximal effect; nearly all actives have a fitted effect of over 55% in size
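Chicken DT40 Tdp1-/- cells stably complemented with human TDP1 were seeded at 400 cells/well in medium containing 20 nM camptothecin, exposed to pin-transferred compounds, and grown at 37 °C for at least 48 hr. Viability was read as ATP luminescence.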
IL-1B inflam inh: blocks inflammasome-driven IL-1 beta release. THP-1 LPS/ATP IL-1B secretion, AlphaLISA, 16 h; active compounds read low. activity change, % at 57.5 µM. 360,000 tested, 4.7% active; in the data active = activity change below about -50%; inconclusive = mostly about -30% to -49%
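Secreted IL-1B measured by AlphaLISA bead assay after 16 h compound exposure of THP-1 cells; compounds (final up to 57.5 uM) added 1 h before LPS (250 ng/mL) and ATP (1.25 mM) stimulation; lower signal means less secretion.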
TDP1 cell noCPT: qHTS for Inhibitors of human tyrosyl-DNA phosphodiesterase 1 (TDP1): qHTS in cells in absence of CPT | DT40 Tdp1-/- hTDP1 cells, no CPT, ATP luminescence, 48 h | Potency, µM (doses to about 46.2 µM), for inactives: at the highest dose activity change, negative = growth inhibition, most hits filed as inhibitors | AID 686978, 2013 | 420,000 tested, 15% active; also: potency is read from the fitted curve at half-maximal effect; nearly all actives have a fitted effect of over 55% in size
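Camptothecin absent (DMSO only). Human TDP1-complemented DT40 knockout cells, 400 cells/well, 37 °C for minimum 48 hr; ATP measured via CellTiter-Glo, 30 min dark incubation, luminescence.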
HT1080 IDH1KD tx: toxicity to HT-1080 IDH1 knockdown cells (counter line). Potency, µM (top dose mostly 46.1 µM), for the others: at the top dose activity, negative = toxicity, usual class: cytotoxic. HT-1080 IDH1 knockdown viability, ATP luminescence, 48 h. 360,000 tested, 2% active. AID 686971;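 also: potency is read from the fitted curve at half-maximal effect; 0% = DMSO wells and -100% = cell-free medium wells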
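CellTiter-Glo luminescence after 48 h compound exposure at 37 degrees C of IDH1-knockdown HT-1080 cells in 5% FBS RPMI. %Activity scaled between DMSO wells and cell-free media wells, with curves fitted and assigned curve classes.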
Starred values were filed as active, the others as inactive; u = inconclusive; x = not tested or not shown; ! = a repeat was not active. Hits are enriched below; roughly 19% of the tested compounds scored in any of these assays. Unless noted, calls follow the shape of the dose curve; as a rule, active = well fitted curve in the direction sought with a large enough effect; inconclusive = small, poorly fitted or top-dose-only effect, or another doubt; inactive = no such curve, though single readings can be large; an effect the other way counts as inactive or inconclusive. Unless noted, % is scaled to controls: 0 for no effect and ±100 for the full control effect.

SMILES	HT1080-NT tox	ELG1 DNA repair	DT40 TDP1 CPT	IL-1B inflam inh	TDP1 cell noCPT	HT1080 IDH1KD tx
Fc1ccccc1/C=N/n1cc(-c2ccccc2)[nH]c1=S	-10%	u	15µM*	5	8.2µM*	14%
Cc1cc(C)cc(C(=O)N(C)[C@H](Cc2ccc(-c3ccccc3)cc2)C(=O)N[C@@H](Cc2c[nH]c3ccccc23)C(=O)O)c1	x	x	0%	x	-25%	x
CCOC(=O)C1CCC(CN(Cc2ccc(OC)cc2)S(=O)(=O)c2ccc(F)c(C(=O)Nc3cc(Cl)ccc3OC)c2)CC1 (centres undefined)	x	x	-11%	x	-17%	x
COc1cc2c(cc1OC)[C@@H](c1ccccc1)CN(C)CC2	x	x	-21%	x	15µM*	x
CCCNC(=O)CC(NS(=O)(=O)c1ccc(OC)cc1)c1ccco1 (centres undefined)	22%	6%	8%	-1	9%	28%
COc1ccc2[nH]c(C)c(C(=O)CN3CCN(C/C=C/c4ccccc4)CC3)c2c1	-1%	0%	18µM*	u	u	-1%
COc1ccccc1/C=C1\Cc2ccccc2C1=O	-11%	u	u	15	u	-4%
CN(C)S(=O)(=O)n1cc(/C=C(\NC(=O)c2ccccc2Cl)C(=O)NCCCn2ccnc2)c2ccccc21	-29%	21µM*	18µM*	-24	29µM*	-30%
C=C1C=C(C(F)F)n2ncc(C(=O)NCc3ccc(Cl)cc3)c2N1	x	x	-6%	x	-28%	x
CC1(C)CC(=O)C=C(C(=O)N2CCCC(C(=O)c3cccc(C(F)(F)F)c3)C2)O1 (centres undefined)	-5%	12%	u	-20	u	-5%
Cc1ccc(-n2nc(C(=O)N(C)Cc3ccccc3)c3c4ccccc4n(C)c3c2=O)cc1	x	x	23µM*	x	9.2µM*	x
O=C(CC1NCCNC1=O)Nc1ccc(F)c(Cl)c1 (centres undefined)	x	x	-7%	x	-16%	x
Cc1nc(N/N=C/c2cccc(F)c2)cc(N2CCOCC2)n1	-1%	u	u	-97*	u	-1%
CCOC(=O)CC(=O)Nc1c(C)cc(C)cc1C	7%	14%	-2%	-16	5%	-1%
COc1ccc2[nH]c(=O)c(CN(C(=O)c3cccc(Cl)c3)c3cccc(C)c3)cc2c1	x	x	16µM*	x	18µM*	x
Nc1nnnn1-c1ccccc1	x	x	-19%	x	-1%	x
COc1ccccc1-c1nc(S(=O)(=O)c2ccc(Cl)cc2)c(N(C)C)o1	0%	2%	-6%	24	2%	-11%
